PubChem BioAssay (NCI)
This is part of a sample that, as a whole, favours compounds with a hit. Of some 79,000 tested, about 15% had one in any assay. Cut-off read from the data, not from the text of the source: active = growth inhibition above about 70%; inactive = the rest.

What was measured:
[1] = NCI Yeast Anticancer Drug Screen. Data for the rad50 strain (AID 155);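 note: 0% = growth of vehicle-only cultures of the same strain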; settings: S. cerevisiae rad50 strain growth inhibition; at 50.0 µM; hits give high values
Procedure, shortened: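 DNA repair mutant yeast, compound exposure, growth read-out; inhibition is taken relative to vehicle.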

[2] = NCI Yeast Anticancer Drug Screen. Data for the mec2-1 strain (AID 157); settings: S. cerevisiae mec2-1 strain, at 50.0 µM, hits give high values
Procedure, shortened: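 Mutant yeast (mec2-1) grown with compound; growth inhibition relative to vehicle control reported.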

[3] = NCI Yeast Anticancer Drug Screen. Data for the sgs1 mgt1 strain (AID 161);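 note: 0% = growth of cultures given vehicle only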; settings: S. cerevisiae sgs1 mgt1 strain, at 50.0 µM, hits give high values
Procedure, shortened: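 Compounds are added to genetically altered yeast, and growth is compared with cultures given vehicle alone to give percent inhibition.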

[4] = NCI Yeast Anticancer Drug Screen. Data for the cln2 rad14 strain (AID 165);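 note: 0% = growth equal to vehicle treated cultures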; settings: S. cerevisiae cln2 rad14 strain, at 50.0 µM, hits give high values
Procedure, shortened: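 Readout is yeast growth inhibition versus vehicle-treated controls, using a strain with cln2 and rad14 alterations exposed to compound.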

[5] = NCI Yeast Anticancer Drug Screen. Data for the bub3 strain (AID 167); settings: S. cerevisiae bub3 mutant strain, at 50.0 µM, hits give high values
Procedure, shortened: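 In this screen, a yeast mutant lacking normal mitotic checkpoint function is challenged with compound. Relative growth versus vehicle gives the inhibition value.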

[6] = NCI Yeast Anticancer Drug Screen. Data for the mlh1 rad18 strain (AID 175); settings: S. cerevisiae mlh1 rad18 strain growth inhibition; at 50.0 µM; hits give high values
Procedure, shortened: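 Genetically defined yeast (DNA repair-deficient) exposed to compounds; growth inhibition determined relative to vehicle.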

Measured: growth inhibition

O=C1C=C2CCCCCCCCC(C1)C2 (configuration not stated)
inactive: [1] -1.85% | [2] -9.85% | [3] -5.45% | [4] -18.8% | [5] 12.4% | [6] 0.1%

CC(=O)c1c2c(cc3c1CC1(C3)Cc3cc4c(c(C(C)=O)c3C1)CCC4)CCC2
inactive: [1] -21.5% | [2] -31.4% | [3] -4% | [4] -5.45% | [5] -3.35% | [6] -30.6%

COn1nnc2ccccc21
inactive: [1] -21% | [2] -13.8% | [3] -19.9% | [4] 5.15% | [5] 7.9% | [6] -18.1%

O=C(OCCO)c1ccc(O)c(O)c1
inactive: [1] 14.6% | [2] -4.65% | [3] 3.1% | [4] -25.8% | [5] -6.1% | [6] 7.55%

COc1ccc(CC(NC(=O)OCc2ccccc2)C(=O)NC2C(CO)OC(n3cnc4c(N)ncnc43)C2O)cc1 (configuration not stated)
inactive: [1] 25.8% | [2] -6% | [3] 10.2% | [4] 2.15% | [5] -0.75% | [6] -1.75%

Cc1c(C2CCSc3ccccc3N2)sc2ccccc12 (configuration not stated)
inactive: [1] -17.2% | [2] -27.4% | [3] 11.3% | [4] 14.6% | [5] 4.65% | [6] 7.2%

CCN(CC)c1ccc(N=Nc2ccc(C)cc2)cc1
inactive: [1] -6.7% | [2] -22.5% | [3] -12.5% | [4] -0.4% | [5] -15.8% | [6] 12.1%

O=C(Nc1cccc2ccccc12)c1ccccc1
inactive: [1] 18.4% | [2] -38.2% | [3] -0.25% | [4] -37.2% | [5] -9.45% | [6] 19.4%

O=C(c1ccccc1)c1ccc(Cl)c(Cl)c1
inactive: [1] -5.3% | [2] -23.3% | [3] 2.05% | [4] -55.5% | [5] 6.65% | [6] -8.05%

Cc1ccc(NC(=S)N(CCC#N)C2CCCCC2)cc1
inactive: [1] -7.6% | [2] -10.1% | [3] 16.2% | [4] 6.95% | [5] 6.3% | [6] 0.85%

COc1ccc(/C(C)=N/NC(=O)CC(=O)N(C(=O)c2ccccc2)c2ccc(C)cc2)cc1
inactive: [1] -8.45% | [2] -36% | [3] -6.5% | [4] 8.15% | [5] -27.2% | [6] -17.9%

CC(=O)OC1CC2CC1C1CC=CC21 (configuration not stated)
inactive: [1] 35.2% | [2] -2% | [3] -0.4% | [4] 34.1% | [5] 2.4% | [6] 14.4%

CC(=O)CC(OC(C)=O)C1=CCC2C(CC1C)OC(=O)C2C (configuration not stated)
inactive: [1] 45.8% | [2] 9.8% | [3] -22.6% | [4] -0.65% | [5] -36.5% | [6] -56.6%

CS(=O)(=O)C(CCC(=O)C(c1ccccc1)c1ccccc1)C(=O)c1ccccc1 (configuration not stated)
inactive: [1] -7.7% | [2] -11% | [3] -20.5% | [4] -39.5% | [5] -1.55% | [6] -29.2%

NCCCC(N)C(=O)O (configuration not stated)
inactive: [1] -16.9% | [2] -17.4% | [3] -33.5% | [4] -12.7% | [5] -42.6% | [6] -19.7%

COc1ccc(N2C(=O)C3c4[nH]c5ccccc5c4C4CC(C)CC(C)C4C3C2=O)cc1 (configuration not stated)
inactive: [1] 53% | [2] 0.65% | [3] 8.85% | [4] -25.2% | [5] 41% | [6] 14.7%

CC(C)=CCN1c2ccccc2NC(=O)CC1C (configuration not stated)
inactive: [1] -24.1% | [2] -66.7% | [3] -6.55% | [4] 4.5% | [5] -10.9% | [6] -14.9%

CCCC1OCCO1
inactive: [1] -15.3% | [2] -0.95% | [3] -6.85% | [4] -4.5% | [5] 5.15% | [6] -3.9%

CCCCSCc1nc2nc(Cl)c(Cl)nc2[nH]1
inactive: [1] -18.1% | [2] -37.2% | [3] -23.9% | [4] 1.15% | [5] -44.8% | [6] -9.25%

COCC(=O)C(C(C)=O)C(c1ccc2c(c1)OCO2)C(C(C)=O)C(=O)COC (configuration not stated)
inactive: [1] -40.5% | [2] -8.25% | [3] -18.9% | [4] -39.5% | [5] -5.75% | [6] -2.6%

C(=N\N=C\c1ccccn1)/c1ccccn1
inactive: [1] 9.65% | [2] -6.95% | [3] 5.5% | [4] 4.8% | [5] -3.7% | [6] 26.2%

c1ccc(C2(c3ccccc3)SC2(c2ccccc2)c2ccccc2)cc1
inactive: [1] -13.9% | [2] -7.75% | [3] -11.1% | [4] -24.1% | [5] 2.15% | [6] -6.65%

O=C(/C=C/c1ccc(O)cc1)NCCc1c[nH]c2ccc(O)cc12
inactive: [1] 0.75% | [2] -10% | [3] 10% | [4] 8.35% | [5] -3.7% | [6] 7.75%

CCOc1cc(N)nc(N)n1
inactive: [1] 13.1% | [2] -10.3% | [3] 7.15% | [4] 5.9% | [5] 5.65% | [6] -7.75%

O=C1CCC2CCC1C2 (configuration not stated)
inactive: [1] 10.1% | [2] -16.6% | [3] -41.3% | [4] 15.8% | [5] -36.7% | [6] -28.3%

O=C(O)CCC1(c2ccccc2)CCCCC1
inactive: [1] 6.1% | [2] 13.9% | [3] 11.6% | [4] 10.2% | [5] 47.7% | [6] -0.9%

O=[N+]([O-])c1ccccc1C(Nc1nncs1)Nc1nncs1
inactive: [1] 17.3% | [2] 22.5% | [3] 41.5% | [4] -6.05% | [5] -3.3% | [6] 2.3%

O=C1CCC2c3ccccc3C(=O)C2C1 (configuration not stated)
inactive: [1] 6.7% | [2] 4.2% | [3] -1.45% | [4] -19.1% | [5] -14.1% | [6] 9.3%

CC(=O)CC(=O)NC(C)(C)C
inactive: [1] 16.6% | [2] -33% | [3] -16.4% | [4] -13.2% | [5] 2.85% | [6] 7.7%

CCC(C)CCC(C)(O)CC (configuration not stated)
inactive: [1] 9.7% | [2] -9.9% | [3] -5.4% | [4] -43.1% | [5] 16.2% | [6] 1.35%

COc1ccc2oc(=N)c(C(=O)NCc3ccccc3)cc2c1
inactive: [1] -4% | [2] -0.85% | [3] -19.1% | [4] -6.35% | [5] -34.1% | [6] -24.6%

CC(O)(c1ccncc1)c1cc2ccccc2n1S(=O)(=O)c1ccccc1 (configuration not stated)
inactive: [1] 2.2% | [2] 2.65% | [3] 14.8% | [4] -20.1% | [5] 1.95% | [6] 6.15%

O=C(O)CC(CC(=O)O)c1ccc(F)cc1
inactive: [1] -2% | [2] 0.95% | [3] -10.2% | [4] -2.35% | [5] 2.05% | [6] -8.5%

CCCCNS(=O)(=O)c1n[nH]c(=O)[nH]c1=O
inactive: [1] -27.1% | [2] -10.1% | [3] -37.9% | [4] -12.4% | [5] -38% | [6] -19.2%

CC(O)CC(C)(C)O (configuration not stated)
inactive: [1] 28.1% | [2] 13.1% | [3] 8.55% | [4] 9.9% | [5] 15.3% | [6] 4.2%

O=C(/C=N/O)Nc1cccc(Cl)c1I
inactive: [1] 18.4% | [2] -5.2% | [3] 30.1% | [4] 2.95% | [5] 12.6% | [6] 10.4%

Clc1c(Cl)c(Cl)c(CSCc2c(Cl)c(Cl)c(Cl)c(Cl)c2Cl)c(Cl)c1Cl
inactive: [1] -16.2% | [2] -7% | [3] -12.2% | [4] -31.9% | [5] 2.1% | [6] -13.3%
